Results: PubChem BioAssay AID977622 (Broad Institute, 2014)
In all, about 1,900 compounds went through this assay and fewer than 10 were called active. Another 39% or so got no clear call; they are omitted.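 How the source made its calls: active means Green signal of the normal strain falls at least twice as much as red signal of the resistant mutant, with overall culture growth loss under a set limit; inconclusive means no clear call, values can overlap the other calls; inactive means the rest.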 Not all results are given here.

How the values were obtained:
[1] = growth inhibition of wild-type GFP E. coli, dose response, h38 mutant RFP, cherry-pick (AID 977622); conditions: activity change: E. coli mixed culture, total growth OD600 at 50 uM, at 50 µM
[2] = tested on: E. coli h38 humanized mutant ribosome RFP fluorescence, mixed culture, 24 h; experiment: as above; conditions: h38 mutant RFP at 50 uM; at 50 µM

| Compound | activity change [1] [%] | outcome [1] | activity change [2] [%] |
| --- | --- | --- | --- |
| Fc1ccc(-c2nc3c(Cl)cc(C(F)(F)F)cn3c2Cc2ccsc2)cc1 | -5.9 | inactive | 5.92 |
| COC(=O)CN1C(=S)N(c2ccc(F)cc2)C(=O)C1CC(=O)Nc1ccc(OC)cc1 (centres undefined) | -4.61 | inactive | 9.32 |
| CCOc1ccc(C(C)=O)cc1CN1C(=O)NC2(CCCCCCC2)C1=O | -23.9 | inactive | -21 |
| O=C(c1ccc2c3c(cccc13)CC2)N1CCN(c2ncccn2)CC1 | -3.01 | inactive | -11.5 |
| Cc1ccc(NC(=O)CN(C)S(=O)(=O)c2cccc3cccnc23)cc1F | -37.4 | inactive | -40.8 |
| O=c1[nH]c2cc([N+](=O)[O-])ccc2c2ccccc12 | 4.42 | inactive |  |
| COC(=O)c1cc2c(c3c4cc(F)ccc4n(S(=O)(=O)c4cccc(C)c4)c13)C(=O)N(Cc1ccco1)C2 | -11.5 | inactive | 17.4 |
| O=C(Cc1ccc(Cl)cc1)c1ccc(O)cc1 | -1.58 | inactive |  |
| Cc1ccc(Cc2c(-c3ccc(C#N)cc3)nc3ccc(Br)cn23)cc1 | 2.82 | inactive | -11 |
| O=c1c2ccccc2cnn1Cc1n[nH]c(=S)n1C1CC2CCC1C2 (centres undefined) | -3.34 | inactive | -28.9 |
| Cc1cccc(-c2ccc([C@H]3[C@H](CO)N4CCCCN(S(=O)(=O)c5ccccc5C)C[C@@H]34)cc2)c1 | 4.65 | inactive | 11.4 |
| Nc1ccc2nc(-c3ccc(Cl)cc3)[nH]c2c1 |  | inactive | -11.3 |
| CS(=O)(=O)N1CC2CCCN2c2ccc(C(F)(F)F)cc21 (centres undefined) | -10.4 | inactive | 2.53 |
| Cc1ccc(C)c(N(CC(=O)NC2CCCC2)C(=O)c2oc(C(C)(C)C)cc2C)c1 | -14.2 | inactive | 21 |
| COc1cc2ccccc2cc1C(=O)NC1CCCCC1 | -0.887 | inactive |  |
| COCCCNC(=O)c1ccc(-c2nc3ccccc3nc2-c2ccccc2)cc1 | -2.27 | inactive | 8.8 |
| Cc1ccc(NC(=O)CCCSc2ccccc2)cc1S(=O)(=O)N1CCOCC1 | 7.64 | inactive | 4.8 |
| NC(=O)c1cc(C(=O)c2ccc(Cl)cc2)c[nH]1 | -13.1 | inactive | 0.863 |
| Cc1noc(C)c1NC(=O)Nc1ccc2c(c1)C(=O)N([C@@H](C)CO)C[C@H](C)[C@@H](CN(C)C(=O)Nc1ccc3c(c1)OCO3)OCCCC[C@H](C)O2 | -13.3 | inactive | 7.1 |
| O=C(c1ccccc1)N(c1ccccc1)c1nccc2ccccc12 | -7.9 | inactive | 31.1 |
| Cc1ccc(S(=O)(=O)Nc2ccccc2CNc2cccc(C)n2)cc1 | -17.7 | inactive |  |
| CCC(C(=O)Nc1ccsc1C(=O)OC)c1ccccc1 (centres undefined) | -5.91 | inactive | 40.7 |
| CCOc1ccc(-c2nc(-c3cccs3)c(CC(=O)O)s2)cc1OC | -21.4 | inactive | -8.71 |
| COc1ccc(NS(=O)(=O)c2ccc(Cl)c(NC(=O)c3ccccc3F)c2)cc1 | -40 | inactive | -6.96 |
| Cc1noc(C)c1NC(=O)Nc1ccc2c(c1)C(=O)N([C@@H](C)CO)C[C@@H](C)[C@H](CN(C)C(=O)Nc1ccc3c(c1)OCO3)OCCCC[C@H](C)O2 | -12.5 | inactive | -3.87 |
| COc1cc(-c2ccc(N3C(c4ccsc4)=Cc4ccc(F)cc4C3c3c[nH]c4ccc(C#N)cc34)cc2)cc(OC)c1OC (centres undefined) | 7.16 | inactive | 8.77 |
| c1ccc2c(c1)CSc1ccccc1N2 | -5.5 | inactive | -11.4 |
| CC(C)=C(c1ccc(Cl)cc1)c1c(N)ncnc1N | -10.9 | inactive | -21.6 |
